The values below come from PubChem BioAssay AID1578 (Sanford-Burnham Center for Chemical Genomics, 2009).

About 3,000 (1%) of roughly 290,000 compounds were called active. Cut-off read from the data, not from the text of the source: active = inhibition mostly above about 36% (no sharp cut-off); inactive = mostly below about 34%. The entries come from a sample that favours actives as a whole.

This assay can be described thus: inhibition of NOD1-driven NF-kB reporter – cell-based, luminescence, uHTS, primary screen (AID 1578).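 Note: HEK-293T reporter cells stimulated with the NOD1 agonist gamma-tri-DAP.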 The settings on record: NOD1-driven NF-kB luciferase reporter cells, at 4 µM, stronger effect = higher value.
For orientation: inhibition means the relative decrease from the control value, in per cent. On to `CCCN1C/C(=C/c2ccc3c(c2)OCO3)C(=O)/C(=C/c2ccc3c(c2)OCO3)C1`, for which the inhibition is 67.2% (active). Under `CN(c1ccccc1)S(=O)(=O)c1ccc(Cl)c(C(=O)Nc2ccc(-c3nc4ccccc4[nH]3)cc2)c1` stands 4.8% (inactive); under `O=C(CCc1ccccc1Cl)Nc1cccc(S(=O)(=O)N2CCCC2)c1`, -16.3% (inactive).

For the compound `O=C(NC1CCSC1=O)c1ccccc1` (centres undefined), the inhibition was 18.9% (inactive). Under `Cc1ccc(Sc2cc(NCCCO)c([N+](=O)[O-])c3nonc23)cc1` stands 2.1% (inactive). Under `Cc1cc(C)n(C(=O)c2ccc(C)c(Br)c2)n1` stands -2.6% (inactive).

`COc1ccc(C2c3c(-c4ccccc4O)n[nH]c3C(=O)N2Cc2ccco2)cc1` (centres undefined): the inhibition is -5.9% (inactive).

As for `CC(=O)Nc1nonc1NC(=O)CSc1ccccn1`, the inhibition is 2.6% (inactive). In the case of `COC(=O)c1cc(C)ccc1OCc1ccc([N+](=O)[O-])cc1`, the inhibition is -8.7% (inactive). With `CCN(CC)c1ccc(/C=N/NC(=O)Nc2nonc2N)cc1`, the inhibition is 58.7% (active).

For the compound `COc1ccc(O)c(CN2CCC(n3nccc3NC(=O)CCOc3ccccc3)CC2)c1`, the inhibition was -1.2% (inactive). Under `CCCn1c(N)c(C(c2ccc(OC)cc2)N2CCN(c3ccccc3)CC2)c(=O)[nH]c1=O` (centres undefined) stands 10% (inactive); under `COc1ccc(CCn2c(C)cc(C(=O)CCl)c2C)cc1OC`, 59.7% (active). Under `CCOc1ccc(C(=O)NCC(=O)OCC(=O)N2C(C)CCCC2C)cc1` (centres undefined) stands -9.2% (inactive); under `CCNC(=S)N/N=C1\C(=O)c2cccc3cccc1c23`, 47.8% (inactive); under `Cc1cc(CNC(=O)c2cccc([N+](=O)[O-])c2C)c2ccccc2n1`, 2.7% (inactive). `O=C(Nc1cccnc1)c1cccc(S(=O)(=O)N2CCOCC2)c1`: the inhibition is -21% (inactive). As for `CCc1ccc2[nH]c(=O)c(CN(CCCN3CCOCC3)C(=O)Nc3ccc(Cl)cc3)cc2c1`, the inhibition was -9.8% (inactive).

Regarding `Cc1cc(Cl)ccc1NC(=S)N1CCN(Cc2ccc3c(c2)OCO3)CC1`, the inhibition is 79.9% (active). `O=C(NCc1ccccc1)C(=O)Nc1cccc(C(=O)O)c1`: the inhibition was 39.8% (active). Under `NNc1nc(C(F)(F)F)nc2ccccc12` stands -7.9% (inactive). The same measure for `COn1c(-c2ccccc2)nc2ccc(Cl)cc21`: -72.4% (inactive). As for `Cc1nc2c(c(C)nn2-c2ccccc2)c(C)c1Cl`, the inhibition was 6.2% (inactive). Take `N#C/C(=C(/O)c1cc2ccccc2o1)c1nc2ccccc2s1`: the inhibition is 65.8% (active). The same measure for `Cc1cccc(N=c2oc3cc(O)ccc3cc2C(N)=O)c1`: 44.6% (inactive). The same measure for `CC(C(=O)O/N=C(\N)c1ccccn1)c1ccc([N+](=O)[O-])cc1` (centres undefined): -16.2% (inactive); for `CCOC(=O)c1c2c3c(cccc3[nH]c1=O)C(=O)c1ccccc1-2`: -40.2% (inactive). Under `C/C(=N\NC(=O)c1ccc(COc2ccccc2)cc1)c1ccncc1` stands -26.5% (inactive); under `COc1ccc(C(=O)C2CCCN(Cc3cc(C)c(O)c(C)c3)C2)c(OC)c1` (centres undefined), 110% (active).

`CC(c1ccco1)N(C(=O)C12CC3(C)CC(C)(CC(C)(C3)C1)C2)c1ccccn1` (centres undefined): the inhibition is -2% (inactive). As for `CN(CCN1CCOCC1)Cc1nc(-c2cccs2)no1`, the inhibition is -22.4% (inactive).

In the case of `CCOc1cc2nc(-c3ccc(OC)c(OC)c3)nc(N3CCOCC3)c2cc1OC`, the inhibition is -23.5% (inactive). Under `Cc1cccc(-n2ncc3c2CCCC3NC(=O)c2ccc[n+]([O-])c2)c1C` (centres undefined) stands -3.9% (inactive); under `COc1ccc(S(=O)(=O)Nc2cc(Sc3ncn[nH]3)c(O)c3ccccc23)cc1`, 93.1% (active); under `Cc1cccc(-c2noc(-c3ccc4c(c3)OCO4)n2)c1`, -27.9% (inactive).

Take `COc1ccc(OC)c(-c2csc(NC(=O)C3=NN(c4ccccc4)C(=O)CC3)n2)c1`: the inhibition was -27.4% (inactive). Under `O=c1cc(-c2c(F)c(F)c(F)c(F)c2F)oc2c(F)c(F)c(F)c(F)c12` stands 98.7% (active); under `CN(Cc1ccccc1)C(=O)c1ccccc1NC(=O)c1ccccc1`, -20.6% (inactive).

In the case of `C/C(=N\NC(=O)c1cccc(Br)c1)c1cccc(NC(=O)c2ccc(C)o2)c1`, the inhibition was -55.5% (inactive).

For the compound `O=C(NNC1=C(C(=O)C(F)(F)F)CCC1)c1cccc(O)c1`, the inhibition is -26.1% (inactive).

Take `COc1ccccc1NC(=O)c1ccccc1Nc1ccccc1`: the inhibition was -5.4% (inactive). The same measure for `Cc1c(CCOC(=O)c2cccc([N+](=O)[O-])c2)sc[n+]1CC(=O)c1ccccc1`: -44.5% (inactive); for `CN(C(=O)Nc1ccc(Cl)cc1)c1c2c(nn1C)CCCC2`: -14.8% (inactive). Under `O=C(Nc1ccc(Cl)cc1)Nc1nnc(CSCc2ccccc2)s1` stands -3.9% (inactive); under `C=C(CO)C1Cc2cc(C(C)=O)ccc2O1` (centres undefined), -3.8% (inactive); under `CN1CCN(c2ccc(-c3ccnn3C(=O)Nc3cccc(C(F)(F)F)c3)cc2)CC1`, 19.1% (inactive). Under `Cc1ccc(C(=O)Nc2cnc3ccccc3c2)cc1` stands 81.8% (active); under `Cn1ncc(N2CCN(C(=O)c3ccc(Cl)cc3)CC2)c(Cl)c1=O`, -21.9% (inactive); under `CCOc1ccc2nc(SCC(=O)c3ccc(O)cc3O)sc2c1`, 51.8% (active).

Regarding `O=C(NCCc1ccccc1)c1ccc2nccnc2c1`, the inhibition is 66.7% (active). Under `COc1ccc(C2C(C#N)=C(N)Oc3n[nH]c(C)c32)cc1Cn1nc(C)c([N+](=O)[O-])c1C` (centres undefined) stands -12.1% (inactive). On to `CCN1CCCC1CNC(=O)c1ccc(CS(=O)(=O)c2ccccc2C)o1` (centres undefined), for which the inhibition is 4.8% (inactive).

Turning to `O=S(=O)(c1ccccc1)N1CCC2(CC1)OCCO2`, the inhibition is -41.5% (inactive). The same measure for `Cc1cccc2sc(NNC(=O)c3cc(-c4cccs4)nc4ccccc34)nc12`: 86.7% (active). For `CCOC(=O)CNC(=O)C1Cc2ccccc2CN1S(=O)(=O)c1cccs1` (centres undefined), the inhibition was -33% (inactive). Under `COc1cnn(-c2ccc(C)cc2)c(=O)c1Cl` stands -22.7% (inactive).

Consider `O=C(Nc1ccc(Br)c(C(F)(F)F)c1)c1ccc(C(F)(F)F)cc1`, for which the inhibition is 41.9% (active). Under `Cc1ccc2c(Cl)cc(Cl)c(OCC(=O)NC(C)(C)C)c2n1` stands -11.5% (inactive). Take `c1coc(-c2nc(-c3ccncc3)no2)c1`: the inhibition was -24.6% (inactive). Under `O=C(COC(=O)Cc1cccs1)Nc1ccc(F)c(F)c1F` stands -10.6% (inactive); under `Nc1ccc(Br)cc1C(NCC(=O)O)c1ccccc1` (centres undefined), -19% (inactive); under `COCCNC(=O)Cn1c(=O)n(C)c2ccccc21`, -14% (inactive).

As for `COC(=O)c1ccccc1NC(=O)CSc1n[nH]c(-c2ccco2)n1`, the inhibition is -8.4% (inactive). The same measure for `COc1cc(OC)cc(C(=O)OCCCOC(=O)c2cc(OC)cc(OC)c2)c1`: -7.2% (inactive); for `O=C(NCCOc1ccc(Cl)cc1)c1ccc2ccccc2n1`: -22.8% (inactive); for `O=C(O)c1cccc(NC(=S)N/N=C/c2cccnc2)c1`: -15.4% (inactive). The same measure for `Cc1ccc2nc(NC(=O)c3ccc(-c4nc5ccccc5s4)s3)sc2c1`: -74.1% (inactive). Under `Nc1ccc(S(=O)(=O)Nc2nccc(/C=C/c3ccc(Cl)cc3)n2)cc1` stands 22.2% (inactive); under `CCN(C(=O)Cn1c(=O)oc2ccccc21)C1CCS(=O)(=O)C1` (centres undefined), -9.7% (inactive).

`CCC(C(=O)NC1CCCC1)N(C(=O)Cn1nnc(-c2ccc(OC)c(OC)c2)n1)c1cccc(O)c1` (centres undefined): the inhibition is -30.7% (inactive). Under `Cc1cc(Cl)ccc1C(=O)C1CCCN(C(=O)c2cscn2)C1` (centres undefined) stands -13.1% (inactive); under `C/C(=C/Cc1c(O)cc2oc(C)cc(=O)c2c1O)COC1OC(CO)C(O)C(O)C1O` (centres undefined), -47.3% (inactive).

As for `CCN1CCN(Cc2ccc(NC(=O)c3ccc(C)c(NC(=O)c4ccnnc4)c3)cc2C(F)(F)F)CC1`, the inhibition is 3.7% (inactive). Regarding `COc1ccc(C(=O)NCC(=O)OCC(=O)Nc2cc(OC)ccc2OC)cc1`, the inhibition is -4.7% (inactive). Under `Cc1ccc(/C=N/NC(=O)CNC(=O)c2ccc(S(=O)(=O)N3CCCC3)cc2)o1` stands -10.1% (inactive); under `COCCn1c(C)cc(/C=C2/NC(=O)N(Cc3ccc(C)cc3)C2=O)c1C`, -2.2% (inactive); under `O=C(Nc1ccc(Cl)c(Cl)c1)Nc1nnc(-c2ccncc2)s1`, -26.4% (inactive).

`CCOCCCNc1ncnc2c1[nH]c1ccccc12`: the inhibition is 19.9% (inactive). Under `Cc1ccc(C2C(C=Nc3c(C)n(C)n(-c4ccccc4)c3=O)=C(c3ccccc3)Oc3ccccc32)cc1` (centres undefined) stands 29.1% (inactive); under `O=C(Nc1nc2ccccc2[nH]1)c1ccccc1O`, 1.5% (inactive); under `O=C(O)C1CCCN1c1ncccc1[N+](=O)[O-]` (centres undefined), -20.8% (inactive). The same measure for `COc1ccc(CNC(=O)CCSCc2ccccc2C)cc1`: 49.7% (active); for `O=C(Oc1cc(=O)oc2ccccc12)c1ccccc1`: -8.5% (inactive); for `Cn1nnnc1SCCNCc1ccncc1`: -3.9% (inactive). The same measure for `CN(C)C(=O)Nc1ccccc1CC[N+](=O)[O-]`: -28.5% (inactive). Turning to `CC(=O)Nc1nc(C)c(-c2csc(Nc3cccc(C(C)=O)c3)n2)s1`, the inhibition was 3.5% (inactive). With `Cc1ccc(C(=O)CCNc2ccc(Cl)cc2)o1`, the inhibition was -29.8% (inactive). The same measure for `COc1ccc(C2=NN(c3ccccc3)C(c3cccs3)C2)cc1` (centres undefined): 46.8% (active); for `CC(C)c1ccc(NC2CCCN(C(=O)c3ccc(N4CCOCC4)cc3)C2)cc1` (centres undefined): -4% (inactive); for `Oc1ccc(Cc2ncc(C(F)(F)F)cc2Cl)cc1`: 5.6% (inactive). Under `Cc1ccc(N2CC(C(=O)N3CCCc4ccccc43)CC2=O)cc1` (centres undefined) stands -10.4% (inactive); under `CC1=Nn2c(nc(-c3ccccc3)c2-c2ccccc2)NC(=O)C1Br` (centres undefined), 1.4% (inactive). With `COc1ccc(OC)c(NC(=O)CSc2nncc3ccc(OC)c(OC)c23)c1`, the inhibition was 1% (inactive).

`CSc1ccccc1C(=O)Nc1ccc2c(c1)CCC2`: the inhibition was -1% (inactive). The same measure for `CC(C)(C)c1ccc(C(=O)Nc2ccc(NC(=O)C(=O)O)cc2)o1`: -19% (inactive); for `O=C(COC(=O)c1ccc(Br)cc1)NCc1ccc(F)cc1`: -22.6% (inactive). Under `CC(NS(=O)(=O)c1ccc(Br)cc1)c1ccccc1` (centres undefined) stands -16.8% (inactive). With `CCN(CC)S(=O)(=O)c1ccc(-c2ccc(S(=O)(=O)N(CC)CC)cc2)cc1`, the inhibition was 39.7% (inactive). Consider `COc1ccccc1NC(=S)NC(=O)/C=C/c1ccco1`, for which the inhibition was -34.4% (inactive).
